Pf growth 96h = P. falciparum growth inhibition at 96 hours. P. falciparum luciferase reporter growth, 96 h. Potency, µM (series often up to 28.7 µM), usual class: inhibitors. 6.9% of 320,000 active
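Two-generation exposure (96 h) targets delayed-death phenotype. Reporter parasites carrying integrated firefly luciferase, in red cells at 2% hematocrit and 0.05% parasitemia final, kept at 37 C, 5% CO2; luminescence loss indicates inhibition.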
Cycloheximide cs = counter-screen for Shiga toxin inhibitors: cycloheximide protein synthesis inhibition. cell reporter, cycloheximide protein synthesis inhibition counterscreen. max response, %. 12% of 300,000 active. AID 2314; in the data active means max response mostly above about 13%, no sharp cut-off; inactive means mostly below about 14%; further: read at 38.3 µM for the half of the compounds with a filed dose
Pf growth 48h = P. falciparum growth inhibition at 48 hours (one generation). 5.9% of 310,000 active. Potency, µM (series often up to 28.7 µM), actives largely listed as inhibitors. P. falciparum luciferase growth in erythrocytes, 48 h
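First compound was added to culture medium, then infected red cells at 0.1% parasitemia and 2% hematocrit (final). After incubation at 37 C under 5% CO2, luciferase detection reagent was dispensed and light output recorded.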
Sm TGR block = blocks Schistosoma mansoni thioredoxin glutathione reductase; purified TGR, DTNB reduction, TNB absorbance 405 nm; Potency, µM (highest dose often 114 µM), most hits filed as inhibitors; 3% of 360,000 active; AID 485364; further: nearly all actives have a fitted effect of over 60% in size
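Kinetic colorimetric format: TGR-catalysed, NADPH-driven DTNB reduction monitored via TNB absorbance. Enzyme dispensed at 20 nM; compound exposure 15 min at room temperature before reaction start.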
NS1 function inh = blocks influenza NS1 protein function | AID 2326 | 0.4% of 270,000 active | Potency, µM (series often up to 46.1 µM); calls by dose curve; further: actives are rising curves; nearly all actives have a fitted effect of over 50% in size
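A cell-based growth assay was used: compounds that relieve NS1-induced slow growth of budding yeast raise OD600. Assay medium was yeast nitrogen base with ammonium sulphate and -URA supplement, pH 6.0, with 2% galactose.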
Shiga toxin inh = blocks Shiga toxin action in Vero cells. Vero cells, Shiga toxin protein synthesis inhibition reporter. inhibition, % at 38.7 µM. 9.2% of 290,000 active; in the data active means inhibition mostly above about 28%, no sharp cut-off; inactive means mostly below about 43%
Of the large screens only hits and unclear results are named; the others gave an inactive call; ! = a repeat was not active. Compounds with a hit are over-represented: about 21% of the library has one in this group of screens. Unless noted, the call rests on the fitted dose curve; in most records, active means well fitted curve in the direction sought with a large enough effect; inconclusive means small, poorly fitted or top-dose-only effect, or another doubt; inactive means no such curve, though single readings can be large; an effect the other way counts as inactive or inconclusive.

CCCCCCN(C(=O)CCCCCN1C(=O)NC(c2ccc(-c3ccccc3)cc2)C(C(=O)OCc2ccccc2)=C1C)C(C(=O)NCCCC)c1ccc(OCC(=O)OC)cc1 (stereo unspecified)	Pf growth 96h 4.7µM, Pf growth 48h inconclusive
Cc1cc(C)c(NC(=O)CN2CCC(NC(=O)NC3CCCCC3)CC2)c(C)c1	none (no result: Sm TGR block)
CCOC(=O)c1ccccc1OCc1cc(/C=N/NC(=O)c2cccnc2)ccc1OC	none
Cc1ccc(C2=NN(C(=O)CCl)C(c3cccs3)C2)o1 (stereo unspecified)	Pf growth 96h 2.1µM, Cycloheximide cs 23, Pf growth 48h 3.7µM, Sm TGR block 3.2µM
COc1cc(NC(=O)c2csc(N)n2)cc(C(=O)Nc2cccc(C(F)(F)F)c2)c1	Pf growth 96h inconclusive, Pf growth 48h 11.7µM, NS1 function inh inconclusive
Cc1nn(C(=O)c2cc3sccc3[nH]2)c(C)c1C	Cycloheximide cs 43, Shiga toxin inh 92
COc1ccc(CCNC(=O)c2ccc3c(c2)N(Cc2cc(C)ccc2C)C(=O)c2ccccc2S3=O)cc1OC (stereo unspecified)	none (no result: Pf growth 96h, Cycloheximide cs, Pf growth 48h, NS1 function inh, Shiga toxin inh)
O=C(O)c1ccc(-c2nc(-c3ccccc3)c(-c3cccs3)[nH]2)cc1	Pf growth 48h inconclusive
Clc1ccc2c(N/N=C/c3cccnc3)ccnc2c1	Pf growth 96h 0.83µM, Cycloheximide cs 17, Pf growth 48h 0.66µM (no result: NS1 function inh)
COc1cc(CN2CCN(c3cccc(C)c3C)CC2)cc(OC)c1O	Sm TGR block 32µM
CC1CCN(C(=O)Nc2ccc3nsnc3c2)CC1	Cycloheximide cs 20, Shiga toxin inh 107
Cc1ccc(CC2SC(N=C(N)N)=NC2=O)cc1 (stereo unspecified)	none
CC(=O)c1ccccc1OCCOc1ncnc2sccc12	Pf growth 96h inconclusive, Cycloheximide cs 15.6, Pf growth 48h inconclusive, Shiga toxin inh 36.5 (no result: NS1 function inh)
Cc1ccccc1-c1nc(-c2ccc(Br)o2)no1	Cycloheximide cs 44, Shiga toxin inh 97
Cc1cc(C)nc(N(C#N)Cc2cccc(Cl)c2)n1	none (no result: Sm TGR block)
CC(=O)c1ccc(NC(=O)/C(Cl)=C/c2ccccc2)cc1	Cycloheximide cs 41, Shiga toxin inh 147
O=C(CN1CCN(CCN2C(=O)c3cccc4cccc(c34)C2=O)CC1)c1ccc(F)cc1	Pf growth 96h 1µM, Pf growth 48h 15µM, Sm TGR block inconclusive
N#Cc1c(SCC(=O)Nc2nccs2)sc2c(O)cc(=O)[nH]c12	Sm TGR block 50.1µM, NS1 function inh inconclusive
CCCN1CC(=O)N2C(c3ccccc3)c3[nH]c4ccccc4c3C[C@H]2C1=O (stereo partly specified)	Pf growth 96h inconclusive, Pf growth 48h 2.3µM
CN(C(=O)CSc1ncnc2sccc12)C1CCCCC1	none (no result: Cycloheximide cs, NS1 function inh, Shiga toxin inh)
O=C(N/N=C/c1ccc2c(c1)OCO2)C(O)c1ccccc1 (stereo unspecified)	Pf growth 96h inconclusive, Cycloheximide cs 59.5, Shiga toxin inh 54.1
O=C(CC1CCCCC1)Nc1nc2ccccc2s1	Cycloheximide cs 33, Shiga toxin inh 59 (no result: Sm TGR block)
CCOC(=O)C1=C(C)N(C)C(=S)NC1c1ccc(Cl)cc1Cl (stereo unspecified)	Pf growth 96h 15µM
COc1ccccc1C(=O)Nc1nc2ccccc2[nH]1	none
CCC(C(=O)Nc1cccc(Cl)c1C)n1nc(C)c2sc3ccccc3c2c1=O (stereo unspecified)	none (no result: Pf growth 96h, Cycloheximide cs, Pf growth 48h, NS1 function inh, Shiga toxin inh)
CCOC(=O)N1CCC(N2CCN(S(=O)(=O)c3ccc([N+](=O)[O-])cc3)CC2)CC1	Pf growth 96h inconclusive, Pf growth 48h 2.1µM
CCn1ncc(/C=N\NC(=O)COc2ccccc2)c1C	Shiga toxin inh 67
COc1ccccc1NC(=O)C(C)OC(=O)C(C)SCC(=O)Nc1ccc(C)cc1 (stereo unspecified)	none (no result: Cycloheximide cs, NS1 function inh, Shiga toxin inh)
CC(OC(=O)c1n[nH]c2ccccc12)C(=O)NC1CCCCC1C (stereo unspecified)	Pf growth 96h inconclusive, Pf growth 48h inconclusive (no result: Cycloheximide cs, NS1 function inh, Shiga toxin inh)
CN(C)CCN(C(=O)c1ccc(S(=O)(=O)N2CCCC2)cc1)c1nc2ccc(Br)cc2s1	Pf growth 96h inconclusive, Cycloheximide cs 30, Pf growth 48h inconclusive, Shiga toxin inh 57
COC(=O)c1ccc(NC(=O)C(=O)NCC2CCCO2)cc1 (stereo unspecified)	none
Cc1ccsc1C(=O)NNC(=S)NC1CCCCC1	Pf growth 96h 9.3µM, Cycloheximide cs 38, Shiga toxin inh 37
COc1ccc(OC)c(NC(=O)c2cc3c(Cl)nc4ccccc4c3s2)c1	none
COc1ccccc1CNC(=O)C(=O)NCC(c1ccc2c(c1)OCO2)N1CCOCC1 (stereo unspecified)	none (no result: Pf growth 96h, Cycloheximide cs, Pf growth 48h, NS1 function inh, Shiga toxin inh)
CCOC(=O)C1CCN(C(=O)CCS(=O)(=O)Cc2ccccc2)CC1	Sm TGR block 44.7µM
COc1ccc([C@H]2CC(=O)C=C(c3ccccc3-c3ccccc3)C2)cc1	Pf growth 96h 13µM, Pf growth 48h inconclusive (no result: Cycloheximide cs, NS1 function inh, Shiga toxin inh)
COc1ccccc1Nc1nn2c(=O)c3ccc(C(=O)NCCc4ccccc4)cc3nc2s1	none (no result: Pf growth 96h, Cycloheximide cs, Pf growth 48h, NS1 function inh, Shiga toxin inh)
CC(C)CN(C(=O)c1ccc2c(c1)OCCO2)c1c(N)n(Cc2ccccc2)c(=O)[nH]c1=O	Pf growth 48h inconclusive (no result: Cycloheximide cs, NS1 function inh, Shiga toxin inh)
OCCC1CN(Cc2cccnc2)CCN1CCc1ccccc1 (stereo unspecified)	Pf growth 96h 9.3µM
CC(=O)NC(Cc1ccccc1)C(=O)OCC(=O)c1ccc(Br)cc1 (stereo unspecified)	none
COc1ccc(C(=O)N2CCC(NC(=O)C(Cc3ccccc3OC)NC(C)=O)CC2)cc1 (stereo unspecified)	none
CC(C)Cn1cnc2c1c(=O)n(CC(=O)Nc1ccc3c(c1)OCO3)c(=O)n2Cc1ccccc1	Pf growth 96h 10µM, Pf growth 48h 9.3µM
CCOc1ccc(NS(=O)(=O)c2ccc(C(=O)NNC(=O)c3ccccc3O)cc2)cc1	Pf growth 96h inconclusive, Pf growth 48h inconclusive (no result: Cycloheximide cs, NS1 function inh, Shiga toxin inh)
COC(=O)c1sc(S(=O)(=O)Nc2ccc(C)c(C)c2)c(C(=O)OC)c1C	none
CCn1c(CCNC(=O)c2ccco2)nc2ccccc21	Pf growth 96h 9.3µM
COc1ccc(-n2c(SCC(=O)NCc3ccc(Cl)cc3)nc3ccsc3c2=O)cc1	none (no result: Pf growth 96h, Cycloheximide cs, Pf growth 48h, NS1 function inh, Shiga toxin inh)
CCCCNC(=O)Cn1c(=O)c2c(ncn2CCC(C)C)n(Cc2ccccc2)c1=O	Pf growth 96h 2.3µM, Pf growth 48h inconclusive
COCCCNCCOCCOc1ccccc1-c1ccccc1	Pf growth 96h inconclusive, NS1 function inh inconclusive
CCCN(C#N)c1nc(NCC)nc(NC(C)C)n1	Pf growth 96h inconclusive, Pf growth 48h inconclusive
CCC(C)Nc1nc(CN2CCOCC2)nc2sc3c(c12)CCC3 (stereo unspecified)	Pf growth 96h 9.3µM (no result: Pf growth 48h)
CCN(CC)c1ccc(NC(=O)Nc2cccc3ccccc23)cc1	Pf growth 96h inconclusive, Cycloheximide cs 15.4, Pf growth 48h inconclusive, Sm TGR block inconclusive

Bioassay records from PubChem BioAssay.
